Source: PubChem BioAssay (NCATS)
Results filed as inconclusive are left out. A call without a number means that no potency is given here. Calls of active or inactive are those of the source. Calls follow the shape of the dose curve; as a rule, active = well fitted cell-killing curve with a large enough effect; inconclusive = small, poorly fitted or top-dose-only effect, or effect the other way; inactive = no such curve, though single readings can be large or run the other way.
Potency is read from the fitted curve at half-maximal effect.

Experiment: Viability qHTS for spleen associated tyrosine kinase inhibitor (SYKi) naive MV4-11 cells (AID 1963823); also: nearly all actives have a fitted effect of over 40% in size
Conditions: MV4-11 AML viability, CellTiter-Glo luminescence, 72 h; series mostly up to 45 µM
Procedure, shortened: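 Compounds were dispensed acoustically onto plates, MV4-11 cells (SYKi-naive) added at 500 per well, and plates incubated 72 hr at 37 C. CellTiter-Glo was added and luminescence measured after 10 min.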
For `O=C(O)CCc1cccc(O)c1O[C@@H]1O[C@H](CO)[C@@H](O)[C@H](O)[C@H]1O`, the Potency was “inactive”.
For `COc1cc(C2Oc3c(OC)cc(CCCO)cc3C2CO)ccc1O` (stereo not given), the Potency was “inactive”.
With `CC1(C)CCC[C@@]2(C)[C@H]1[C@H](O)C=C1COC(=O)[C@@]12O` the Potency was “inactive”.
For `OC[C@@]1(O)CO[C@@H](OC[C@H]2O[C@@H](Oc3c[nH]c4ccccc34)[C@H](O)[C@@H](O)[C@@H]2O)[C@@H]1O`, the Potency was “inactive”.
For `C=C1C(=O)O[C@H]2/C=C(/C)[C@@H](OC(C)=O)C/C=C(\C)C[C@@H](OC(=O)/C(=C/C)COC(=O)/C(=C/C)CO)[C@@H]12`, the Potency was 1780 nM (active).
For `C=C1C(O)C[C@@H]2C(C(=O)O)=CO[C@@H](O[C@@H]3O[C@H](CO)[C@@H](O)[C@H](O)[C@H]3OC(=O)c3ccc(O)cc3)[C@H]12` (stereo not given in full), the Potency was “inactive”.
With `COc1cc(/C=C/C(=O)N2CCN(CC(=O)N3CCCC3)CC2)cc(OC)c1OC` the Potency was “inactive”.
For `C[C@H]1[C@H](C)CC[C@]2(C(=O)O)CC[C@]3(C(=O)O)C(=CCC4[C@@]5(C)CC[C@H](O[C@@H]6O[C@H](C)[C@@H](O)[C@H](O)[C@H]6O)C(C)(C)C5CC[C@]43C)[C@H]12` (stereo not given in full), the Potency was “inactive”.
With `CC(=O)N[C@H]1[C@H](O[C@H]2CC[C@@]3(C)C(CC[C@]4(C)C3CC=C3C5CC(C)(C)CC[C@]5(C(=O)O)C(O)C[C@]34C)C2(C)C)O[C@H](CO[C@@H]2O[C@H](C)[C@H](O)[C@H](O)[C@H]2O[C@@H]2OC[C@@H](O)[C@H](O)[C@H]2O)[C@@H](O)[C@@H]1O` (stereo not given in full) the Potency was 3480 nM (active).
In the case of `Cc1cc(-c2cc(O)ccc2Cl)cc2nnc(Nc3ccc(OCCN4CCCC4)cc3)nc12`, the Potency is reported as 1840 nM (active).
In the case of `COc1ccc2c(c1)OC[C@]1(O)c3cc4c(cc3O[C@H]21)OCO4`, the Potency is reported as “inactive”.
For `CCOC(=O)c1ccc(OCCC2CCN(c3ccc(C)nn3)CC2)cc1`, the Potency was “inactive”.
For `CNc1nc(Cc2ccccc2)nc2c1CCNC[C@@H]2C`, the Potency was “inactive”.
For `NC(=O)Nc1cc(-c2cccc(F)c2)sc1C(=O)NC1CCCNC1` (stereo not given), the Potency was “inactive”.
For `O=C(O)c1cn(C2CC2)c2cc(N3C[C@@H]4C[C@H]3CN4)c(F)cc2c1=O`, the Potency was “inactive”.
For `CC1=CC(=O)C2C(C)(C)CC(O)CC2(C)C1CO` (stereo not given), the Potency was “inactive”.
In the case of `CSc1ccc(/C=C2/C(C)=C(CC(=O)O)c3cc(F)ccc32)cc1`, the Potency is reported as “inactive”.
For `C=C1CC[C@@H]2[C@](C)(CO[C@@H]3O[C@H](CO)[C@@H](O)[C@H](O)[C@H]3O)[C@H](O)CC[C@@]2(C)[C@@H]1C/C=C1/C(=O)OC[C@H]1O`, the Potency was “inactive”.
In the case of `COc1c(C(CC(C)C)OC(C)=O)ccc(Oc2c(O)cc(C)cc2/C=C/C(C)=O)c1C(=O)O` (stereo not given), the Potency is reported as “inactive”.
In the case of `C[C@@H]1O[C@@H](O[C@H]2[C@H](O[C@H]3CC[C@@]4(C)C(CC[C@]5(C)C4CC=C4[C@@H]6CC(C)(C)CC[C@]6(C(=O)O[C@@H]6OC[C@H](O)[C@H](O)[C@H]6O[C@@H]6O[C@@H](C)[C@H](O[C@@H]7O[C@H](CO)[C@@H](O)[C@H](O)[C@H]7O)[C@H](O)[C@H]6O)[C@H](O)C[C@]45C)C3(C)C)O[C@H](CO)[C@@H](O[C@@H]3OC[C@@H](O)[C@H](O)[C@H]3O)[C@@H]2O)[C@H](O)[C@H](O)[C@H]1O` (stereo not given in full), the viability (% of control) is reported as 79.8% [at 9.25 µM] (inactive).
For `CCCCC1CCC(c2nc(-c3ccncc3)no2)CC1` (stereo not given), the Potency was “inactive”.
In the case of `C/C=C(\C)C(=O)O[C@@H](C)[C@H]1CC[C@]2(O)C3CCC4C[C@@H](OC5CC(OC)C(OC6CC(OC)C(OC7CC(OC)C(OC8OC(C)C(OC9OC(CO)C(O)C(O)C9O)C(OC)C8O)C(C)O7)C(C)O6)C(C)O5)CC[C@]4(C)C3[C@H](O)[C@@H](O)[C@]12C` (stereo not given in full), the viability (% of control) is reported as 34.7% [at 9.25 µM] (inactive).
With `CC(=O)O[C@H]1[C@@]2(O)C[C@H](C)[C@H](OC(=O)c3ccccc3)[C@@H]2[C@@H](OC(=O)CO)[C@]2(OC(C)=O)C[C@H]3C(=O)C(C)(C)C[C@@H]3[C@@]1(C)[C@H]2OC(C)=O` the Potency was “inactive”.
In the case of `CC(=O)O[C@H]1[C@@H](O)[C@H](O[C@H]2[C@@H]3C=CO[C@@H](O[C@H]4O[C@@H](CO)[C@H](O)[C@@H](O)[C@@H]4O)[C@@H]3[C@@]3(CO)O[C@@H]23)O[C@@H](C)[C@@H]1OC(=O)/C=C/c1ccccc1`, the Potency is reported as “inactive”.
In the case of `C[n+]1ccc(-c2c3nc(c(-c4cc[n+](C)cc4)c4ccc([nH]4)c(-c4cc[n+](C)cc4)c4nc(c(-c5cc[n+](C)cc5)c5ccc2[nH]5)C=C4)C=C3)cc1`, the Potency is reported as “inactive”.
With `C/C=C(/C)C(=O)O[C@H]1C=C(CO)C(=O)[C@H](OC(=O)/C(C)=C/CO)[C@H]1C(C)C` the Potency was 2020 nM (active).
With `C=C(CC/C=C(\C)C(=O)O)C1(O)CC=C(C)CC1` (stereo not given) the Potency was “inactive”.
In the case of `COc1cc([C@@H](O[C@@H]2O[C@H](CO)[C@@H](O)[C@H](O)[C@H]2O)[C@@H]2CO[C@H](c3ccc(O)c(OC)c3)[C@H]2CO)ccc1O`, the Potency is reported as “inactive”.
In the case of `O=C1NC(c2cccc([N+](=O)[O-])c2)=CCN1c1ccccc1O`, the Potency is reported as “inactive”.
In the case of `Nc1nc2c(cnn2CCCc2ccc(O)cc2)c2nc(-c3ccco3)nn12`, the Potency is reported as “inactive”.
For `C#CCCCn1cc(-c2cccc3c2N[C@@H](C)CC(=O)N3)cn1`, the Potency was “inactive”.
For `CC(C)(O)/C=C/CC(C)(O)C1C(O)CC2(C)C3CCC4C(C)(C)C(=O)CCC4(C)C3CCC12C` (stereo not given), the Potency was “inactive”.
With `C=C1C[C@]23C[C@H]1CC[C@H]2[C@]1(C)CCC[C@@](C)(C(=O)O)[C@H]1[C@@H]3C(=O)O` the Potency was “inactive”.
For `CC/C(C)=C/C(=O)OC1C(OC2(C)CCC3C(C4C(C)CCC42)C3(C)C)OC(C)C(O)C1O` (stereo not given), the Potency was 8930 nM (active).
For `O=C(O)[C@H](Cc1ccccc1)Oc1ccc(-c2ccccc2)cc1`, the Potency was “inactive”.
With `C[C@H]1[C@H](C)CC[C@]2(C(=O)O)CC[C@]3(C(=O)O)C(=CCC4[C@@]5(C)CC[C@H](O[C@@H]6O[C@@H](C)[C@H](O)[C@@H](O)[C@H]6O)C(C)(C)C5CC[C@]43C)[C@H]12` (stereo not given in full) the Potency was “inactive”.
In the case of `C/C1=C\CC[C@]2(C)O[C@H]2C(=O)c2c(C)coc2C1`, the Potency is reported as “inactive”.
For `C=CC(C)(O)CC[C@H]1C(=C)CCC2[C@](C)(C(=O)O)CCC[C@@]21C` (stereo not given in full), the Potency was “inactive”.
For `CC1C/C=C/C=C\CCCCC(O)C/C=C/C(=O)O1` (stereo not given), the Potency was “inactive”.
In the case of `CC(O)C1CCC2C3CCC4CC(OC5OC(C(=O)O)C(O)C(O)C5O)CCC4(C)C3CCC12C` (stereo not given), the Potency is reported as “inactive”.
